Seven molecules from PubChem BioAssay (NCATS) can be followed below.

Assay [1] addresses Lysosomal acid glucosylceramidase (Homo sapiens) (UniProt P04062). Kind of assay: Glucocerebrosidase-p2 (AID 348; in the data active means potency below about 10 µM; further: potency means the concentration at half of the fitted maximal effect). Conditions: purified GBA, blue fluorogenic substrate, 40 min. Summed up: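 Normal human glucocerebrosidase (0.2 nM) with blue fluorogenic substrate (80 uM final) in citrate/phosphate pH 5.9 with 10mM sodium taurocholate, 0.01% tween-20; 40 min RT, NaOH/glycine stop; fluorescence Ex 365/Em 440; AC50 from a titration from 0.6 nM upwards.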

In assay [2] the target is Cytochrome P450 1A2 (Homo sapiens) (UniProt P05177). Kind of assay: p450-cyp1a2 (AID 410; calls by dose curve; further: potency means the concentration at half of the fitted maximal effect;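 on activity change, negative = inhibition: -100% = full effect of reference inhibitor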). Conditions: recombinant CYP1A2, luciferin-ME demethylation, luminescence; series mostly up to 57 µM. Summed up:
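Read-out is luminescence from luciferin produced by CYP1A2 demethylation of Luciferin-ME (100uM, at Km). Detection reagent stopped the 60 min NADPH-dependent reaction; signals were normalized to 57 uM furafylline.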

Assay [3] deals with Glucocorticoid receptor (Homo sapiens) (UniProt P04150). Kind of assay: GR-GFP Redistribution (AID 450;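 active means compounds whose dose series gives a full or clear partial fitted curve of increased nuclear translocation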; further: potency means the concentration at half of the fitted maximal effect). Conditions: U2OS GR-GFP nuclear translocation, laser cytometry, 2 h.
Sequence of Glucocorticoid receptor (Homo sapiens) (P04150 whole entry, looked up): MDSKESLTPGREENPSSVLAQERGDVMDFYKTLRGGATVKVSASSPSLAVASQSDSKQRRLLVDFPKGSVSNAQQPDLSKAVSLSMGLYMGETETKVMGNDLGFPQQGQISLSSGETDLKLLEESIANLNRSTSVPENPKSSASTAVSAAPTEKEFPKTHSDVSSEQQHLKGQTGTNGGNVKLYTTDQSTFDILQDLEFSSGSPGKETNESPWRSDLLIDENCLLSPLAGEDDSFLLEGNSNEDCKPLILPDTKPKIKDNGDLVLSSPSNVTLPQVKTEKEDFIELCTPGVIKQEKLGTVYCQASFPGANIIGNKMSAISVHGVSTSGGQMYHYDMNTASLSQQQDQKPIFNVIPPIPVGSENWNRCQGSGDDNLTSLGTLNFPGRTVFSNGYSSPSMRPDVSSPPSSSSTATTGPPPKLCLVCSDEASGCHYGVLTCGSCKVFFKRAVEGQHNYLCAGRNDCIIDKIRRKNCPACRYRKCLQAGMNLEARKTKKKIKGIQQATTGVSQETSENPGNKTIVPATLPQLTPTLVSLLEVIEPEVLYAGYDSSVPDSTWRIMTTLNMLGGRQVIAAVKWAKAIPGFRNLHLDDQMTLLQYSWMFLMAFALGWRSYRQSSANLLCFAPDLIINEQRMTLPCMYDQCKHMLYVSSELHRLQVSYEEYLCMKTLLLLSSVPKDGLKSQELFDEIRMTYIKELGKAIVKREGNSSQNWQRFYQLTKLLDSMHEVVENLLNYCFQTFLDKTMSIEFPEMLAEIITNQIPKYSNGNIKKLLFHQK
The target is the same in assay [4]. Kind of assay: GR-EFC Redistribution (AID 451; calls by dose curve; further: potency means the concentration at half of the fitted maximal effect). Conditions: CHO-K1 GR-EFC translocation, beta-gal luminescence, 2 h. Summed up:
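CHO-K1 cells expressing nuclear EA and GR-ED fragments of b-gal; compounds titrated up to 46 uM final, 2 h at 37 C. GR nuclear translocation read as complemented b-gal luminescence after 1 h RT detection.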

Assay [5] addresses Mitogen-activated protein kinase 10 (Mus musculus) (UniProt Q61831). Kind of assay: JNK3 AlphaScreen Assay (AID 530; active means well fitted curve in either direction with a large enough effect, not every such curve was filed as active;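 further: kinase came from lysate of stimulated human HepG2 cells; signal reports phosphorylation of biotinylated GST-cJun 1-79 at Ser73 with 10 µM ATP; on the % scale 0 is the no-effect control and ±100 the full control effect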). Conditions: JNK3 lysate, c-Jun phosphorylation; series mostly up to 57.1 µM. An outline of the steps: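 HepG2 lysate (IL-1b/TNFa pre-activated) + biotin-GST-cJun 1-79 + anti-pSer73 cJun; cpd titration, 15 min RT; ATP 10 uM start; Tris pH 7.6, MgCl2, DTT, vanadate; beads in EDTA buffer; AlphaScreen.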

Assay [6] deals with 3',5'-cyclic-AMP phosphodiesterase 4B (Homo sapiens) (UniProt Q07343). Description: qHTS Assay for Inhibitors of PDE-IV (AID 607; active means well fitted activation curve with a large enough effect in the main read-out, with a control signal flat, not every such curve was filed as active; further: % of control where 0% means no effect). Conditions: HEK293 ACTOne CNG channel cells, membrane potential fluorescence; series mostly up to 22.9 µM. Summed up: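 The readout is membrane depolarisation from a cAMP-sensing CNG channel, detected with a potential dye at ex 535/em 590. Cells were HEK293-derived (endogenous PDE-IV) at 1000 cells/well, titrated up to 22.9 uM final.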
Sequence of 3',5'-cyclic-AMP phosphodiesterase 4B (Homo sapiens) (Q07343 whole entry, looked up): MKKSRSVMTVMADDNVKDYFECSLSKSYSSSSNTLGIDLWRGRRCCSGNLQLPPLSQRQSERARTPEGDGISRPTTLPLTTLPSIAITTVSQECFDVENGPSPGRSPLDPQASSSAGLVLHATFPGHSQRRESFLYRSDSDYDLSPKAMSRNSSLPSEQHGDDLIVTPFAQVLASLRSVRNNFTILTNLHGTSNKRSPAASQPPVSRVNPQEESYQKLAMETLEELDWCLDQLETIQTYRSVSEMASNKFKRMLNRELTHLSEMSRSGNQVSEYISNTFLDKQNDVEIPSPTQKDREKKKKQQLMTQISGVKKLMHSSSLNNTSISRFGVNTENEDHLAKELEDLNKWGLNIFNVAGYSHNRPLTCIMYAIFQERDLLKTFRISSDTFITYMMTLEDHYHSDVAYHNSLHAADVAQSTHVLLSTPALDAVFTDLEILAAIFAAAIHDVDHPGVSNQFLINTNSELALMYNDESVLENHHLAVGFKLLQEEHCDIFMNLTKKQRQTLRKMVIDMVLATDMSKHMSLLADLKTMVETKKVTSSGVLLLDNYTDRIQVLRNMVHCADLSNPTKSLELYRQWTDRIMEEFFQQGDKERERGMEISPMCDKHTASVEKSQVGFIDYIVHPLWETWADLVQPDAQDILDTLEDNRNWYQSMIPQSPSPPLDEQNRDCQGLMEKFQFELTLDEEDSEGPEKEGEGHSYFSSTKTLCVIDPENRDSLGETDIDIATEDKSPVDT

Assay [7] in a line: qHTS Assay for Identification of Small Molecule Agonists for Hypoxia Response Element Signaling Pathway (AID 914; active means well fitted activation curve with a large enough effect in the signal ratio, with a control signal flat, not every such curve was filed as active; the % refers to the signal ratio; further: potency means the concentration at half of the fitted maximal effect). Conditions: ME-180 HRE-bla reporter, beta-lactamase ratio, CoCl2, 17 h; activation: hits give high values. Summed up:
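Positive modulation of EC50 CoCl2-induced hypoxia response element signaling is measured in ME-180 cells with a beta-lactamase reporter. Compounds are titrated, incubation runs 17 hours, and %Activity derives from the blue/green ratio.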

The target in assay [8] is Dual specificity protein kinase CLK4 (Homo sapiens) (UniProt Q9HAZ1). Description: qHTS Assay for Inhibitors of CDC-like Kinase 4 (Kinase-Glo Assay) (AID 1770). Further: nearly all actives have a fitted effect of over 65% in size. Further: potency means the concentration at half of the fitted maximal effect. Conditions: recombinant Clk4, Kinase-Glo ATP depletion luminescence; series mostly up to 66.7 µM. An outline of the steps: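 Readout: Kinase-Glo luminescence from ATP left after a 4.5 h room-temperature reaction of 25 nM Clk4 with 100 uM RS peptide and 1 uM ATP (final). Buffer: 25 mM Tris pH 7.5, 10 mM MgCl2.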
Sequence of Dual specificity protein kinase CLK4 (Homo sapiens) (Q9HAZ1 whole entry, looked up): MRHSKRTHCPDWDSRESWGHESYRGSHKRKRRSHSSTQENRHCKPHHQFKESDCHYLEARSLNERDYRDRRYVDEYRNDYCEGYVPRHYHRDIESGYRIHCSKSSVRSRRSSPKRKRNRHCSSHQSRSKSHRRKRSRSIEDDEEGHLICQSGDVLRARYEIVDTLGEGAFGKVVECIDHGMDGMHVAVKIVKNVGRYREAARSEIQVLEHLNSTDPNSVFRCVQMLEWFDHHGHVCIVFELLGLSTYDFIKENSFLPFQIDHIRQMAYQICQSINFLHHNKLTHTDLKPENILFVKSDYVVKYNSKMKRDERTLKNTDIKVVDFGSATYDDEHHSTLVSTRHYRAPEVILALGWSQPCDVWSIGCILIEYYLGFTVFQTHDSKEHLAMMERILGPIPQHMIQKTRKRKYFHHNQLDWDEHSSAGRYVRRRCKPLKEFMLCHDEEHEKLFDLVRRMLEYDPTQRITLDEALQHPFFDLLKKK
In general terms: In qHTS, concentration-response curves come from the screen itself.

For assay [9] the target is unchanged. Description: qHTS Assay for Inhibitors of CDC-like Kinase 4 (ADP-Glo Assay) (AID 1771). Further: nearly all actives have a fitted effect of over 70% in size. Further: potency means the concentration at half of the fitted maximal effect. Conditions: recombinant CLK4, ADP-Glo luminescence; series mostly up to 80 µM. Summed up: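 In this ADP-Glo format, 1 uM ATP and 100 uM RS peptide served as substrates for 25 nM Clk4 in Mg2+/EGTA/DTT/Triton buffer; reactions ran 1 hr at room temperature before luminescent ADP quantification.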

For assay [10] the target is unchanged. Description: qHTS Assay for Inhibitors of CDC-like Kinase 4 (ADP-FP Assay) (AID 1795). Further: nearly all actives have a fitted effect of over 60% in size. Further: potency means the concentration at half of the fitted maximal effect. Conditions: Transcreener ADP fluorescence polarization; series mostly up to 50 µM. Summed up:
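FP readout: Orange Transcreener ADP2 tracer (4 nM) plus ADP antibody, read after 30 min at room temperature. Kinase step: 6.25 nM Clk4, 100 uM RS peptide, 1 uM ATP, pH 7.5, 1 h.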

Assay [11] concerns the target Ubiquitin carboxyl-terminal hydrolase 1 (Homo sapiens) (UniProt O94782). Kind of assay: Inhibitors of USP1/UAF1: Pilot qHTS (AID 504865).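 Further: rhodamine fluorescence freed from ubiquitin-rhodamine substrate followed over time; top concentration of the series differs between compounds; on the % scale 0 is the no-effect control and ±100 the full control effect; nearly all actives have a fitted effect of over 35% in size.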 Conditions: purified USP1/UAF1, Ub-rhodamine cleavage fluorescence; series mostly up to 54.9 µM. An outline of the steps: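 1nM USP1/UAF1 + cpd, 15 min RT; start w/ Ub-Rho 150nM final; kinetic FL 480/540 nm, 6 reads q60 s. Buffer 50mM HEPES pH 7.8, 0.5mM EDTA, 1mM TCEP, 0.01% Tween-20, 0.1 mg/ml BSA.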

Assay [12] in a line: Primary qHTS for small molecule stabilizers of the endoplasmic reticulum resident proteome: Secreted ER Calcium Modulated Protein (SERCaMP) assay (AID 1508630). Further: on the % scale 0 is the no-effect control and ±100 the full control effect. Conditions: SH-SY5Y GLuc-SERCaMP (Gaussia luciferase released on ER calcium loss) secretion, thapsigargin, luminescence; series mostly up to 38.4 µM. An outline of the steps: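 The SH-SY5Y reporter protocol was run at 3 concentrations up to 38.3 uM (primary) or 11 concentrations (follow-up): 16 h compound, 100 nM thapsigargin for 4 h, then extracellular luciferase luminescence.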

Assay [13] in a line: Stat Signaling Pathway (AID 446; active means well fitted curve in either direction with a large enough effect, not every such curve was filed as active;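 further: ME-180 cervical cancer cells given 40 pM IL-6 alongside compound; SIE-controlled beta-lactamase reporter measured as 460/530 nm FRET emission ratio; on the % scale 0 is the no-effect control and ±100 the full control effect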). Conditions: ME-180 SIE beta-lactamase reporter, IL-6 stimulated, 5 h; at 7.69 µM (top of the series) unless noted. An outline of the steps: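 Emission at 460 and 530 nm (excitation 405 nm) reports SIE-controlled beta-lactamase in ME-180 cells. Cells received compound with 40 pM IL-6 for 5 hrs at 37 C; data scaled between 300 pM IL-6 and 125 nM JAK-inhibitor controls.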

The target in assay [14] is Cytochrome P450 3A4 (Homo sapiens) (UniProt P08684). Description: qHTS Assay for Inhibitors and Substrates of Cytochrome P450 3A4 (AID 884). Further: nearly all actives have a fitted effect of over 50% in size. Further: potency means the concentration at half of the fitted maximal effect. Conditions: recombinant CYP3A4, Luciferin-PPXE luminescence; series mostly up to 57.1 µM. Summed up:
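Luminescent readout of luciferin produced by CYP3A4 (20 nM) dealkylation of Luciferin-PPXE, 25 uM (its KM). NADPH-driven reaction ran 60 min at RT after 10 min compound preincubation; data scaled to 57 uM ketoconazole as 100% inhibition.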

Assay [15] shares this target. Kind of assay: qHTS Assay for Activators of Cytochrome P450 3A4 (AID 885). Further: nearly all actives have a fitted effect of over 65% in size. Conditions: recombinant CYP3A4, Luciferin-PPXE luminescence, 60 min; series mostly up to 57.1 µM. Summed up: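 Activators are scored by enhanced luminescence from CYP3A4 conversion of luciferin-PPXE (25uM, equal to KM) to luciferin, after 60 min at RT with an NADPH-regenerating system.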
Assay [16] has as its target Cytochrome P450 2D6 (Homo sapiens) (UniProt P10635). Kind of assay: qHTS Assay for Inhibitors and Substrates of Cytochrome P450 2D6 (AID 891). Further: nearly all actives have a fitted effect of over 60% in size. Further: potency means the concentration at half of the fitted maximal effect. Conditions: recombinant CYP2D6, luciferin-ME EGE luminescence; series mostly up to 57.1 µM. An outline of the steps:
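Luminescent read-out of luciferin formed by 5 nM human CYP2D6 demethylating 30 uM Luciferin-ME EGE (Km level) over 60 min at room temperature after NADPH regeneration addition. Data normalized to full inhibition by 1.43 uM quinidine.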

Assay [17] in a line: AP1 Signaling Pathway (AID 357; active means well fitted curve in either direction with a large enough effect, not every such curve was filed as active;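 further: ME-180 reporter cells stimulated with EGF at its EC50 level; on the % scale 0 is the no-effect control and ±100 the full control effect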). Conditions: ME-180 (cervical carcinoma) AP-1-bla reporter, EGF-induced, beta-lactamase ratio, 5 h; at 7.69 µM (top of the series) unless noted. Summed up:
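Cells are seeded overnight, exposed to compound titrations and an EC50 level of EGF for 5 hours at 37 °C, then loaded with CCF4 dye for 2.5 hours. Beta-lactamase activity under the AP-1 element is read as a blue/green ratio.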

Assay [18] in a line: NFAT Signaling Pathway (AID 444; active means well fitted curve in either direction with a large enough effect, not every such curve was filed as active). Conditions: Jurkat NFAT-bla M1, carbachol, beta-lactamase ratio, 5 h; at 7.69 µM (top of the series) unless noted. An outline of the steps:
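Jurkat cells with NFAT-driven β-lactamase reporter and co-expressed M1 receptor, stimulated with carbachol (final 1 uM, ~EC50), compound titration, 5 h at 37 °C. CCF4 loaded 1 h at RT; 460/530 nm ratio gave %activity and AC50.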

For assay [19], the target named is Cytochrome P450 2C19 (Homo sapiens) (UniProt P33261). Kind of assay: qHTS Assay for Inhibitors and Substrates of Cytochrome P450 2C19 (AID 899). Further: potency means the concentration at half of the fitted maximal effect; nearly all actives have a fitted effect of over 60% in size. Conditions: recombinant CYP2C19, luciferin-H EGE luminescence; series mostly up to 57.1 µM. An outline of the steps: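 Luminescent read-out of luciferin formed from Luciferin-H EGE (10uM, equal to KM). Enzyme 5nM in 50mM KPO4; compound added, 10 min at 37C, then NADPH regenerating system for 60 min at 37C. Full inhibition defined by 57uM ketoconazole.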

The structures appear in SMILES notation. A number with no mark means an inactive call. Inconclusive results are not listed. The source made the active and inactive calls. Unless noted, the call rests on the fitted dose curve; in most records, active means well fitted curve in the direction sought with a large enough effect; inconclusive means small, poorly fitted or top-dose-only effect, or another doubt; inactive means no such curve, though single readings can be large; an effect the other way counts as inactive or inconclusive.

Sequence of Cytochrome P450 3A4 (Homo sapiens) (P08684 whole entry, looked up): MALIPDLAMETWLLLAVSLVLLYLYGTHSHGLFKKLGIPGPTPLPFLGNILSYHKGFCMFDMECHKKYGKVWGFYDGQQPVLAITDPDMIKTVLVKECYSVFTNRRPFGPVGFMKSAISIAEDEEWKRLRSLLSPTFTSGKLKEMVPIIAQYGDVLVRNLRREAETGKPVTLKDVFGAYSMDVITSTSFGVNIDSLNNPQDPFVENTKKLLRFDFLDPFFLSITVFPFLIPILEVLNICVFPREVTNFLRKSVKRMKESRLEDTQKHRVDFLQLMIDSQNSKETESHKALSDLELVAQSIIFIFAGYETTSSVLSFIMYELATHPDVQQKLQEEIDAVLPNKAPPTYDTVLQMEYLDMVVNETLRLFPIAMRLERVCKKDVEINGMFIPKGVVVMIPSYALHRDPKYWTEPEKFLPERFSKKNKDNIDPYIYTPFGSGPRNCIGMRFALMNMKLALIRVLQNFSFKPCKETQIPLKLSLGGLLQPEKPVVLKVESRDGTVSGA
Sequence of Ubiquitin carboxyl-terminal hydrolase 1 (Homo sapiens) (O94782 whole entry, looked up): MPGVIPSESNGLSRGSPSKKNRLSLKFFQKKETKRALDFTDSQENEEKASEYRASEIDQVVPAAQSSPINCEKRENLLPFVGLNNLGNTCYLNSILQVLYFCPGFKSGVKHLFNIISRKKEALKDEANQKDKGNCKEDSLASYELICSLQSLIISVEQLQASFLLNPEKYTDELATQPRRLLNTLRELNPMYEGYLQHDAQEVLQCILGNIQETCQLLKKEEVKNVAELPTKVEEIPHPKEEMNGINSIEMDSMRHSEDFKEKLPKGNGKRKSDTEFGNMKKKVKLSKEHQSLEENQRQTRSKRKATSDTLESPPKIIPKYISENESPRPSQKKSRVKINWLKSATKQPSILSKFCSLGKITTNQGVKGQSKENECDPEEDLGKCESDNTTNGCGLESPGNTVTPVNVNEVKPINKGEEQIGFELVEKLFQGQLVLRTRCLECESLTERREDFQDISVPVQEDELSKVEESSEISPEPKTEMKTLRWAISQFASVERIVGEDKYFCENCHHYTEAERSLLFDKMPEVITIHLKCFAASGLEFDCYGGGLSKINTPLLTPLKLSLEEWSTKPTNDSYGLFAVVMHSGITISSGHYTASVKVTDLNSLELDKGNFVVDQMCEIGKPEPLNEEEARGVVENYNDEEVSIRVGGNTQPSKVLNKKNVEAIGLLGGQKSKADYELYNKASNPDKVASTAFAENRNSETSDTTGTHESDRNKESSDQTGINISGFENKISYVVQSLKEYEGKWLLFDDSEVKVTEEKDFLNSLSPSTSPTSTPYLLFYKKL
Sequence of Cytochrome P450 1A2 (Homo sapiens) (P05177 whole entry, looked up): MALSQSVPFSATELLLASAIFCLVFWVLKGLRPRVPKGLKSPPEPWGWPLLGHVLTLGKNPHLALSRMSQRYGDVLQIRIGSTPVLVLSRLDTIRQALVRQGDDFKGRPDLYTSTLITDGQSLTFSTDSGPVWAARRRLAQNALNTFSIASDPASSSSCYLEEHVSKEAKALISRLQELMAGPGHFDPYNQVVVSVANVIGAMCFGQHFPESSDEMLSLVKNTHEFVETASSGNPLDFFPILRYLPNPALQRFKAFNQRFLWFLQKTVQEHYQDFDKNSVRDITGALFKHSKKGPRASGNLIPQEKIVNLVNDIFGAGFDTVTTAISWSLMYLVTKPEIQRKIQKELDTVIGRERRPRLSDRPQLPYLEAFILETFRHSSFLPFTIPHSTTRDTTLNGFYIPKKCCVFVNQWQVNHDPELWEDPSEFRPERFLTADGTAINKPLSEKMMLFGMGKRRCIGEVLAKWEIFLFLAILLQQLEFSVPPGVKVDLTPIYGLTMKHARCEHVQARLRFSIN
Sequence of Lysosomal acid glucosylceramidase (Homo sapiens) (P04062 whole entry, looked up): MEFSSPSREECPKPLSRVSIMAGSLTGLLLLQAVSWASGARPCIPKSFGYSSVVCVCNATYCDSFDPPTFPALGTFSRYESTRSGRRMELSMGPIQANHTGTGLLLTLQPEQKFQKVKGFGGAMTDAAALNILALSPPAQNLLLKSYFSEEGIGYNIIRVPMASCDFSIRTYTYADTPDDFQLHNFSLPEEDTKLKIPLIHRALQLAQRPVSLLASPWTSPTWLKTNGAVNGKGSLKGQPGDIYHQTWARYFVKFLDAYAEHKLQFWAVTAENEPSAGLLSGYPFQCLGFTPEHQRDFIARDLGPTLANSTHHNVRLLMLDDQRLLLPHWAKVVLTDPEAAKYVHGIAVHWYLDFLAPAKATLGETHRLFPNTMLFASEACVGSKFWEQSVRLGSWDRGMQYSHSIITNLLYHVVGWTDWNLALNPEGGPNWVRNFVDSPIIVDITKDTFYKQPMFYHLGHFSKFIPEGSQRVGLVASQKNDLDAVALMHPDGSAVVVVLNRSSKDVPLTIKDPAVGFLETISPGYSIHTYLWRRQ
Sequence of Cytochrome P450 2D6 (Homo sapiens) (P10635 whole entry, looked up): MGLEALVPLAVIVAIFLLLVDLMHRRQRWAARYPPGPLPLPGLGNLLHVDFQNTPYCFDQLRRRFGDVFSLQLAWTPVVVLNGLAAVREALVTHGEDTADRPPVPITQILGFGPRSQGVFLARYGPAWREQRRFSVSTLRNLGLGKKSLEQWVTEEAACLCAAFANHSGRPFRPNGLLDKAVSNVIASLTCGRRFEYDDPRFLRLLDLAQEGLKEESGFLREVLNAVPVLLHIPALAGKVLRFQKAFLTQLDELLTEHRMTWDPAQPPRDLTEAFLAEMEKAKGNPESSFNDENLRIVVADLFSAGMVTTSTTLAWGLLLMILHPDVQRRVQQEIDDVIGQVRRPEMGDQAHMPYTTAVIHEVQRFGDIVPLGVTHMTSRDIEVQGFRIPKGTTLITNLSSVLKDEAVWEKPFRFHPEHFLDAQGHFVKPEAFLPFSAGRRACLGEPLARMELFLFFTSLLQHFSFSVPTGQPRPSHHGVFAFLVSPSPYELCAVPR

In the case of `COCCNc1ncnc2ccc(-c3c(C)noc3C)cc12`, the Potency is over 11.4 µM in assay [1]; 3.98 µM (active) in [2]; over 46 µM in assay [3]; over 46 µM in assay [4]; 1.58 µM (active) in assay [7]; 3.98 µM (active) in [8]. Also, the Potency in [9] is 0.708 µM (active); in [10], 1.41 µM (active). The Potency entry in assay [5], in assay [6] and in [11] was “inactive” each time. Also, the outcome in [12] was inactive.

In the case of `CS(=O)(=O)Nc1cccc(-c2ccc3ncnc(N4CCOCC4)c3c2)c1`, the Potency in [1] is over 11.4 µM; in assay [2], 12.6 µM (active); in [3], over 46 µM; in [4] it was over 46 µM; in assay [14], 7.94 µM (active); in [8], 7.94 µM (active). In addition, the Potency was 6.31 µM (active) in assay [9] and 7.08 µM (active) in [10]. The activity, negative = inhibition in assay [13] was -11.8%. For the same molecule, the Potency entry in [5], in assay [15] and in assay [11] was “inactive” throughout. The outcome in [12] was inactive.

As to `O=c1c(-c2ccc(Cl)cc2)nc2cnc(N3CCOCC3)nc2n1Cc1ccc(F)cc1`, the Potency was over 11.4 µM in assay [1], over 9.22 µM in [3], over 46 µM in [4] and 3.16 µM (active) in assay [7]. Further, the Potency result in assay [2], in [5], in assay [14], in assay [16], in [8] and in assay [9] was “inactive” in each case. Besides, the Potency entry in assay [10] and in assay [11] was “inactive” throughout. Further, the outcome in assay [12] was inactive.

In the case of `N#CCCn1c(=O)c(-c2cc(F)cc(F)c2)nc2cnc(Nc3ccccc3)nc21`, the Potency in [1] is over 11.4 µM; in assay [3], over 9.22 µM; in [4] it was over 46 µM. Besides, the activity change, negative = inhibition in [17] was 9.43%. Besides, in [13], the activity, negative = inhibition was -15.8%. Further, the Potency entry in assay [5], in assay [6], in [8], in assay [9], in [10] and in assay [11] was “inactive” throughout. Further, the outcome in assay [12] was inactive.

As for `COc1cccc(-c2ccc3ncnc(NC4CC4)c3c2)c1`, the Potency in assay [1] is over 11.4 µM; in [2], 0.2 µM (active); in assay [14], 2 µM (active); in [19] it was 1.26 µM (active); in assay [8], 0.447 µM (active); in assay [9], 0.316 µM (active). Further, in assay [10], the Potency was 0.126 µM (active). Also, the activity change, negative = inhibition in assay [18] was 2.56%. Further, the Potency entry in [5], in [15] and in assay [11] was “inactive” in each case. Also, the result in assay [12] was inactive.

Take `COCCn1c(=O)c(-c2ccc(OC)cc2)nc2cnc(OCc3ccccc3)nc21`: the Potency in [1] was over 11.4 µM; in assay [3], over 9.22 µM; in [4], over 46 µM. In addition, the activity change, negative = inhibition in [17] was -11.8%. For the same molecule, in assay [13], the activity, negative = inhibition was 7.46%. Further, the Potency entry in [5], in assay [15], in [8], in assay [9], in [10] and in [11] was “inactive” in each case. Also, the outcome in assay [12] was inactive.

As to `c1cn(-c2ccnc(-c3ccc4c(c3)OCO4)n2)cn1`, the Potency was over 11.4 µM in [1]; 0.0251 µM (active) in assay [2]; over 46 µM in assay [3]; over 46 µM in [4]; 0.631 µM (active) in assay [14]; 3.16 µM (active) in [16]. The Potency is 2.51 µM (active) in [8], 2.24 µM (active) in assay [9] and 3.98 µM (active) in assay [10]. For the same molecule, the activity change, negative = inhibition in assay [18] is 17.8%. For the same molecule, the activity, negative = inhibition in assay [13] is 5.91%. For the same molecule, the Potency entry in assay [5], in [6], in [15] and in assay [11] was “inactive” each time. For the same molecule, in assay [12], the result was inactive.
